Screening data deposited in PubChem BioAssay by National Center for Advancing Translational Sciences (NCATS).
Only some compounds are listed: those with a hit (about 3.2% of all), similar ones and a draw of the others.
Sm TGR block – S. mansoni TGR enzyme inhibition. Q962Y6. AID 485364. Potency, µM (series often up to 114 µM), without a hit: top-dose activity change, negative = inhibition, usual class: inhibitors. hit rate 3% among 360,000. purified TGR, DTNB reduction, TNB absorbance 405 nm; further: nearly all actives have a fitted effect of over 60% in size
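TGR 20 nM + NADPH 100 uM (dispensed conc.), cpd preinc 15 min RT; start with NADPH (500 uM addition) then DTNB (15 mM addition). Kinetic TNB absorbance, 405 nm filter. Four-parameter Hill fit across titration.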
LmPK inhibitor – inhibitors of Leishmania mexicana pyruvate kinase; hit rate 0.37% among 290,000; Potency, µM (doses to about 57.5 µM), without a hit: top-dose activity change, negative = inhibition, actives largely listed as inhibitors; purified LmPK, Kinase-Glo ATP luminescence, 1 h; Q27686
Target sequence (Q27686 whole entry, looked up): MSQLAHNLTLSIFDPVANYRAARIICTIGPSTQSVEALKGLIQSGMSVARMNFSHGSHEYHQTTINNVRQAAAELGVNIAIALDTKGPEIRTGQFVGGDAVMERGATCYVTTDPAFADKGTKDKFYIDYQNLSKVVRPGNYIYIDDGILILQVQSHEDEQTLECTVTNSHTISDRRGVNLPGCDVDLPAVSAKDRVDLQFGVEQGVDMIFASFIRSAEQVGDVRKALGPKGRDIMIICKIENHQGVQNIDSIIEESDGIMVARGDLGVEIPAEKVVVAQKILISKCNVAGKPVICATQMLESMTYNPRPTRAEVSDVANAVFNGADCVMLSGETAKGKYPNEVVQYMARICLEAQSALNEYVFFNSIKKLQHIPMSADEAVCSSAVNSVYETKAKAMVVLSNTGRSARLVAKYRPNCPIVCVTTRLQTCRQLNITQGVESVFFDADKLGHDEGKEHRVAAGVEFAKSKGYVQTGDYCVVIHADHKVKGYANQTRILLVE
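Screened at intermediate enzyme activity to detect both inhibitors and activators: LmPK at 0.1 nM, with a 0.5 nM enzyme column as activation reference. PEP 0.5 mM, ADP 0.1 mM; ATP detected by luminescence after 1 h.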
AMA1-RON2 inh – inhibitors of Plasmodium falciparum AMA1-RON2 interaction | hit rate 0.2% among 360,000 | AlphaScreen AMA1-biotinylated RON2 peptide binding | Potency, µM (titrated, usually from 58.2 µM), for inactives: at the top dose activity change, negative = inhibition, hits mostly inhibitors;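 further: 0% = vehicle wells and -100% = peptide control; nearly all actives have a fitted effect of over 45% in size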
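AMA1 (3D7) with his tag at 25 nM final met compounds first, then biotinylated RON2 peptide at 25 nM; detection used donor plus acceptor beads, 10 µg/mL apiece, read by AlphaScreen after 30 min at room temperature.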
RE007 growth inh – less growth of the S. pombe RE007 Vpr strain | S. pombe RE007 Vpr strain, BacTiter-Glo ATP luminescence, 24 h | Potency, µM (doses to about 92.2 µM), for the others: top-dose activity change, negative = less growth, usual class: inhibitors | hit rate 0.21% among 360,000 | AID 651644; active means well fitted falling curve with a large enough effect; inconclusive means small, poorly fitted or top-dose-only effect; inactive means no such curve, though single readings can be large or run the other way; further: nearly all actives have a fitted effect of over 50% in size
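Fission yeast strain RE007, carrying one chromosomally integrated HIV-1 vpr copy, was seeded at OD 0.01 in PMG+AL medium with 23 nL pinned compound. After 24 h at 30 °C and 99% humidity, viability was read by BacTiter-Glo luminescence.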
TbPYK inhibitor – T. brucei pyruvate kinase inhibition. TbPYK enzyme, Kinase-Glo Plus ATP luminescence, 45 min. AID 624173. Q57TT1. hit rate 0.12% among 410,000. Potency, µM (top dose mostly 76.8 µM), without a hit: at the top dose activity, negative = inhibition, hits mostly inhibitors; further: nearly all actives have a fitted effect of over 50% in size
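Screened from lowest to highest concentration, compounds were pinned into TbPYK/substrate mixtures, and ADP (130 uM final) was added. Plates sat at room temperature for 45 min prior to Kinase-Glo Plus detection by luminescence.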
Numbers without * were called inactive; ? = inconclusive; · = not tested or not shown; [ ] = dose if it differs, or a comment. Unless noted, the call rests on the fitted dose curve; in most records, active means well fitted curve in the direction sought with a large enough effect; inconclusive means small, poorly fitted or top-dose-only effect, or another doubt; inactive means no such curve, though single readings can be large; an effect the other way counts as inactive or inconclusive. Unless noted, on the % scale 0 is the no-effect control and ±100 the full control effect; potency means the concentration at half of the fitted maximal effect.

SMILES	Sm TGR block	LmPK inhibitor	AMA1-RON2 inh	RE007 growth inh	TbPYK inhibitor
O=C(CN1CCN(CCN2C(=O)c3cccc4cccc(c34)C2=O)CC1)c1ccc(F)cc1	?	1%	-28%	-20%	-1%
O=C(CN1CCN(CCN2C(=O)c3cccc4cccc(c34)C2=O)CC1)c1ccc(Cl)cc1	14µM*	1%	·	·	·
CS(=O)(=O)N1N=C(c2cccs2)CC1c1ccccc1O (stereo not drawn)	19%	-5%	-5%	13%	2%
COC(=O)CNc1c(-c2ccccn2)nc2ccc(Br)cn12	40µM*	16µM*	22%	-16%	-5%
CCN1CCCC1CNC(=O)CS(=O)(=O)Cc1nc(-c2ccccc2C)oc1C (stereo not drawn)	-31%	7%	-7%	5%	30%
COc1cc(CN2CCN(Cc3ccc(C)cc3)C(CCO)C2)cc(OC)c1O (stereo not drawn)	6.3µM*	-2%	8%	-6%	-4%
O=C(NCCc1ccccc1)C1CCC(=O)N(Cc2cccc(C(F)(F)F)c2)C1 (stereo not drawn)	89µM*	-2%	-1%	4%	-8%
Cc1ccc(C)c(NC(=O)C(=O)NCCc2csc3nc(-c4ccccc4C)nn23)c1	3%	·	·	·	2%
COc1ccc2c(c1)C1=NN(/C(C)=C/C(C)=O)C(c3ccc(F)cc3)C1CC2 (stereo not drawn)	?	3%	37%	-1%	-4%
O=S(=O)(c1ccccc1)c1nnn2c1nc(NCc1ccccc1)c1cc(Cl)ccc12	6%	·	·	·	1%
Cc1cc2c(cc1C)NC(CC(=O)Nc1ccccc1SC(F)(F)F)C(=O)N2 (stereo not drawn)	1%	·	·	·	0%
C[C@@H]1O[C@@]2(CS1)CN1CCC2CC1	·	·	·	·	-7%
C#CCOCCOCCOCCNc1nc(N2CCN(C(=O)C([C@@H](C)CC)n3cc(C(N)Cc4ccc(O)cc4)nn3)CC2)nc(N2CCN(C(=O)[C@H](CCC(=O)O)n3cc(C(N)CO)nn3)CC2)n1 (stereo partly drawn)	40µM*	6%	30%	10%	1%
CCOC(=O)Cn1c(=O)oc2cc(S(=O)(=O)N3CCN(c4ccc(F)cc4)CC3)ccc21	1%	·	·	·	3%
O=C(NCCc1ccccc1)c1ccc(CSc2nc3ccncc3n2Cc2ccc(F)cc2)cc1	5%	·	·	·	-2%
Cc1ccc(C(=O)Nc2cc3ccccc3oc2=O)cc1	18%	13µM*	-7%	13%	?
COC(=O)C1=C(c2cccc(C#N)c2)C[C@@H]2CC[C@H]1N2C(=O)NCCO	-21%	·	4%	7%	3%
CCCCN(C)C(=O)CN1C(=O)c2cccnc2Oc2ccc(Cl)cc21	-5%	·	·	·	-1%[15.4 µM]
Oc1ccc(C2CNCCc3c2cc(O)c(O)c3Cl)cc1 (stereo not drawn)	-7%	·	23%	6%[18.4 µM]	?
C=CCN(C(=O)CSC1=NC(=O)CN1C(C)=O)c1nc(C)c(-c2ccccc2)s1	4.5µM*	3%	?	-16%	7%
O=C(CCSc1ccccc1)Nc1nnc(-c2cccs2)o1	28µM*	4%	123%	0%	2%
COc1ccc2nc(SCC(=O)c3c(C)[nH]c4ccccc34)nc(C)c2c1	-2%	·	·	·	2%
COc1ccc(N2CC(C(=O)Nc3nnc(SCC(=O)NCc4ccco4)s3)CC2=O)cc1 (stereo not drawn)	28µM*	-5%	-6%	-14%	-11%
C=CCn1c(CSc2ccc(C)cc2)n[nH]c1=S	4%	-13%	95%	14%	4µM*
O=C(NCc1ccco1)c1ccc(Cn2cc([N+](=O)[O-])cn2)o1	51%	-2%	-9%	7%	-4%
SMILES	Sm TGR block	LmPK inhibitor	AMA1-RON2 inh	RE007 growth inh	TbPYK inhibitor
CCC(C)C1=CC(=Nc2c(C)n(C)n(-c3ccccc3)c2=O)C=C(C(C)CC)C1=O (stereo not drawn)	-20%	-19%	-4%	-5%	-2%
Cc1ccc(CNc2nc3ccccc3n3c(C)nnc23)cc1	1%	·	·	·	-3%
O=c1c(=O)n(-c2ccc(F)c(F)c2)ccn1Cc1ccc(F)cc1Cl	7%	·	·	·	3%
N#CC(=C=[N-])c1nc2ccccc2nc1-[n+]1cccc(NC(=O)c2cccs2)c1	40µM*	-8%	-6%	-4%	-18%
O=[N+]([O-])c1cc(Cl)ccc1NCCc1ccccn1	-14%	3%	22µM*	-11%	1%
CCN(CC)c1ccc(N=Cc2ccccc2[N+](=O)[O-])cc1	?	-10%	18µM*	?	-23%
Cc1cccc(OCCSc2nc3ccc(NC(=O)c4cccs4)cc3s2)c1	0%	·	·	·	0%
CCN(CC)S(=O)(=O)c1ccc(C(=O)/C=C/c2ccc(-c3ccc([N+](=O)[O-])cc3)o2)cc1	16µM*	-4%	-4%	-15%	-7%
COc1ccc(CN2CCN(Cc3ccc(C)cc3)C(CCO)C2)cc1OC (stereo not drawn)	0%	-3%	1%	7%	1%
Cc1cc(/C=C2\C(=O)NC(=O)N(c3cccc(F)c3)C2=O)c(C)n1-c1cc(C(=O)O)cc(C(=O)O)c1	?	0%	11%	4%	-14%
N#Cc1c(N)oc(-c2ccco2)c1-c1ccco1	35µM*	4%	-10%	1%	-12%
CCCN(CCC)C(=O)Cn1nnc2sc(-c3ccccc3)cc2c1=O	-11%	·	·	·	5%
COc1ccccc1CN(Cc1cc2c(C)ccc(C)c2[nH]c1=O)Cc1nnnn1Cc1ccco1	45µM*	2%	-9%	-9%	0%
Cc1ccc(Nc2sc(C(=O)c3ccccc3)c(N)c2S(=O)(=O)c2ccccc2)c(C)c1	?	·	·	·	-5%
COc1cccc(-c2nc(CS(=O)(=O)CC(=O)NC3CCC(C)CC3)c(C)o2)c1 (stereo not drawn)	-17%	0%	-8%	-5%	-24%
COc1ccc(N=C2SC(CC(=O)Nc3ccccc3OC)C(=O)N2Cc2ccco2)cc1 (stereo not drawn)	50µM*	3%	0%	-2%	-3%
CCN1CCN(c2ncc3c(n2)CCN(Cc2ccccc2C)C3)CC1	-2%	·	·	·	-6%
CCC(C)NC(=O)c1cccc(NC(=O)c2nsc3ccccc23)c1 (stereo not drawn)	1%	·	·	·	0%
O=C(Nc1ccccc1)c1ccc(CSc2ccccn2)cc1	10%	13µM*	-12%	?	?
COc1ccccc1CCn1c(=O)c(-c2ccccc2)nc2cncnc21	·	·	·	·	6%
COc1ccc2c(c1)C1=NN(/C(C)=C\C(C)=O)C(c3ccccc3)C1CC2 (stereo not drawn)	56µM*	3%	0%	-6%	-5%
Cc1cc(C(=O)N/N=C/c2cc(Br)c(Br)o2)n[nH]1	10µM*	2%	37%	-10%	-6%
Cc1cc(C)cc(N2C(=O)C=CC2=O)c1	·	·	4%	3.2µM*	13µM*
O=C(CCS(=O)(=O)c1cccc2nonc12)Nc1c(F)cccc1F	11µM*	·	·	·	-2%
CC(=O)Oc1oc(-c2ccccc2)nc1C=Nc1ccccc1	18µM*	-4%	2%	1%	-15%
CCCCN(C)C(=O)c1cc2cc3ccc(OC)cc3nc2s1	14%	14µM*	20%	?	?
